# From ChEMBL document CHEMBL3988442, “University of Dundee, Small-Polar-MMV Screening Library” (2021)
# For some assays here: Entries with a potency or affinity are not part of this list.
# How the values were obtained:
# Parameters in all cases: scale not given: direction of the effect not stated beside the values
# [1] = target: Protein translocase subunit SecA (Escherichia coli (strain K12)) (UniProt P10408); experiment: Assay to Identify E. coli SecA ATPase Inhibitors; format: functional; conditions: 30 µM
# [2] = target: T1, Ubiquitin-activating enzyme e1, putative (Leishmania donovani (strain BPK282A1)) (UniProt E9BSI1); experiment: Leishmania donovani Ubiquitin Activating Enzyme (LdE1); format: functional; conditions: 30 µM
# T1 sequence (whole entry): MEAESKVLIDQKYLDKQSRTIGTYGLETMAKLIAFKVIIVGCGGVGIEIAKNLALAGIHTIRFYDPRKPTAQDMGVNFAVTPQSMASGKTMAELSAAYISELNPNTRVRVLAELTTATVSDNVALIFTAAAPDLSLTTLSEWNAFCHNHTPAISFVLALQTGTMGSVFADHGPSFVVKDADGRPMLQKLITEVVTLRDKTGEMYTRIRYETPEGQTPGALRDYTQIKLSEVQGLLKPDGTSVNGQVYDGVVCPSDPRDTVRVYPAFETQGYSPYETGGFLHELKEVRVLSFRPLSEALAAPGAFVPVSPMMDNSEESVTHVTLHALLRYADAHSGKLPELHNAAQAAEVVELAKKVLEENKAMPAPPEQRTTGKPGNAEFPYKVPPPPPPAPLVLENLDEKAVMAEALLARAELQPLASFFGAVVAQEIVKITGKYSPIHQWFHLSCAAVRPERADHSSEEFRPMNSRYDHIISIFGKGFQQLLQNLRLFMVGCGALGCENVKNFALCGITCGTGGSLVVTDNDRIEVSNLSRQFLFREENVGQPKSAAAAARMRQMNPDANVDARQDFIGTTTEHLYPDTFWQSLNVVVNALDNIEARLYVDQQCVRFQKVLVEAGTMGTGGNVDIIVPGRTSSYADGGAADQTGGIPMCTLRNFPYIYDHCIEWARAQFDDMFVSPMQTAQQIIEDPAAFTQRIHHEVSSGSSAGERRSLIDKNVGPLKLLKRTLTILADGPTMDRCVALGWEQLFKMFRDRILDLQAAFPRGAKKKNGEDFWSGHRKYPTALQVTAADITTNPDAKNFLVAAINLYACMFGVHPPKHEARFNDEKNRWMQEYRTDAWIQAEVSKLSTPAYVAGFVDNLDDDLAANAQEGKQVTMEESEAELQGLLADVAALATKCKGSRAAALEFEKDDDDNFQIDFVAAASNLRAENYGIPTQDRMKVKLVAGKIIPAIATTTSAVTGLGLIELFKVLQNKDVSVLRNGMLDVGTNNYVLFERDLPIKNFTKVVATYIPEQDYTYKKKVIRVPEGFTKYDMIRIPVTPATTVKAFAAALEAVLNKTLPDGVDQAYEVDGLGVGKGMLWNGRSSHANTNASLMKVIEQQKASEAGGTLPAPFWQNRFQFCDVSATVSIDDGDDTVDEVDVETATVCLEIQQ
# [3] = target: AMP-activated protein kinase, AMPK (Homo sapiens) (UniProt P54646+O43741+P54619+Q9UGJ0+Q9Y478+Q13131+Q9UGI9); experiment: AMP-dependent Kinase enzyme assay. An in vitro enzyme assay that detects ADP turnover that is directly proportional to AMPK activity. This uses naive AMPK that is activated during the assay with MK-8722; format: functional; conditions: 30 µM
# [4] = target: Sialic acid-binding Ig-like lectin 9 (Homo sapiens) (UniProt Q9Y336); experiment: Hs-Siglec9 ALPHAscreen SOP 20170721; conditions: 10 µM
# Trypanosoma cruzi = experiment: Trypanosoma cruzi phosphomannomutase and mannose-1-phosphate guanylyltransferase assay; format: functional; conditions: 10 µM
# [5] = target: T2, Arginase-2, mitochondrial (Homo sapiens) (UniProt P78540); experiment: in vitro enzyme assay to detect the production of urea directly proportional to the activity of Arginase II; format: functional; conditions: 33.3 µM; also: in the data most compounds retested in dose-response had high values
# T2 sequence (whole entry): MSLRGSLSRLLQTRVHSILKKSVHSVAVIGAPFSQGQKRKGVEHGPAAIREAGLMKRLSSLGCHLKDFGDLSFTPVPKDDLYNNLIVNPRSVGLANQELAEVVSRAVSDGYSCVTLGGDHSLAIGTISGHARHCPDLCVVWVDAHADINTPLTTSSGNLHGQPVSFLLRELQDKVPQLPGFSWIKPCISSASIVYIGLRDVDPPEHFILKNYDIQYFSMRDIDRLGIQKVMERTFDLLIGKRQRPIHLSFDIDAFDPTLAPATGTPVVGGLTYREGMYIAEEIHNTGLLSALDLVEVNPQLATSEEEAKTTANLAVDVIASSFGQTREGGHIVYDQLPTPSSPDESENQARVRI
# [6] = target: T3, Proteasome subunit beta (Trypanosoma cruzi) (UniProt O96673); experiment: Trypanosoma cruzi proteasome chymotrypsin-like activity (TcProtChymo) assay.; also: in the data most compounds retested in dose-response had high values; format: functional; conditions: 9.37 µM
# T3 sequence (whole entry): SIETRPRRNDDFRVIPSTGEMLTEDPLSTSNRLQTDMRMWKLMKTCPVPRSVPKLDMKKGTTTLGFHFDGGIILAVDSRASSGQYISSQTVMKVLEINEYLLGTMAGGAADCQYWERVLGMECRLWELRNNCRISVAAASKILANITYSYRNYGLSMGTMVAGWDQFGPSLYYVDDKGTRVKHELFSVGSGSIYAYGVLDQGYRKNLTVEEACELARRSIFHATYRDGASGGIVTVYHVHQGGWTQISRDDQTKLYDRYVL
# Homo sapiens = species: Homo sapiens; experiment: To identify inhibition of the IFN signalling (Jak-Stat) pathway via expression of an eGFP reporter gene under the control of an IFN-stimulated response element (ISRE) containing MxA promoter.; format: functional; conditions: 30 µM
# [7] = target: T4, Tyrosyl-tRNA synthetase, putative (Trypanosoma cruzi (strain CL Brener)) (UniProt Q4DSP6); experiment: Trypanosoma cruzi tyrosyl tRNA synthetase (TcYRS) _High Tyrosine SOP; format: functional; conditions: 30 µM; also: in the data most compounds retested in dose-response had high values
# T4 sequence (whole entry): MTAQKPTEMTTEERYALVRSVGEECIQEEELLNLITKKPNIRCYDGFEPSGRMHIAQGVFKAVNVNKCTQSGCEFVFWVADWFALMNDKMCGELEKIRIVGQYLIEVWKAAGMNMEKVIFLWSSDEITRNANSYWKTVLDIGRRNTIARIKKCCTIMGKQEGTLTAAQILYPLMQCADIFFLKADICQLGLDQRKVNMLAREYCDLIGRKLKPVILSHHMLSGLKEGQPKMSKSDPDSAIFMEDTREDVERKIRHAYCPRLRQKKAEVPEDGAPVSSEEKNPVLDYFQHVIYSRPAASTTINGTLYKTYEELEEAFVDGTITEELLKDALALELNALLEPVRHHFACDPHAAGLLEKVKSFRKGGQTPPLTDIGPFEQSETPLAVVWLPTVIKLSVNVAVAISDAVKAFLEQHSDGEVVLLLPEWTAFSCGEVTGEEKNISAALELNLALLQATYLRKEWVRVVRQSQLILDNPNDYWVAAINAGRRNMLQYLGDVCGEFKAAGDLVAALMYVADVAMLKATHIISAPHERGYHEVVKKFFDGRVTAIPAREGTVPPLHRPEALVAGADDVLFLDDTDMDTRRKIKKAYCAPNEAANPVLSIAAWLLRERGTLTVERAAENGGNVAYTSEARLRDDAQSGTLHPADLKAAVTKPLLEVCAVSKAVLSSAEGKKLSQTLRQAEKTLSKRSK
# [8] = target: T4, Tyrosyl-tRNA synthetase, putative (Trypanosoma cruzi (strain CL Brener)); experiment: Trypanosoma cruzi tyrosyl tRNA synthetase (TcYRS) SOP; format: functional; conditions: 30 µM
# [9] = target: Chromo domain-containing protein 1 (Saccharomyces cerevisiae (strain ATCC 204508 / S288c) (Baker's yeast)) (UniProt P32657); experiment: ScCHD-1 Enzyme Inhibition Assay; format: functional; conditions: 30 µM; also: in the data most compounds retested in dose-response had high values
# Chromo domain-containing protein 1 (Saccharomyces cerevisiae (strain ATCC 204508 / S288c) (Baker's yeast)), sequence (P32657 whole entry, the tested form may be a part): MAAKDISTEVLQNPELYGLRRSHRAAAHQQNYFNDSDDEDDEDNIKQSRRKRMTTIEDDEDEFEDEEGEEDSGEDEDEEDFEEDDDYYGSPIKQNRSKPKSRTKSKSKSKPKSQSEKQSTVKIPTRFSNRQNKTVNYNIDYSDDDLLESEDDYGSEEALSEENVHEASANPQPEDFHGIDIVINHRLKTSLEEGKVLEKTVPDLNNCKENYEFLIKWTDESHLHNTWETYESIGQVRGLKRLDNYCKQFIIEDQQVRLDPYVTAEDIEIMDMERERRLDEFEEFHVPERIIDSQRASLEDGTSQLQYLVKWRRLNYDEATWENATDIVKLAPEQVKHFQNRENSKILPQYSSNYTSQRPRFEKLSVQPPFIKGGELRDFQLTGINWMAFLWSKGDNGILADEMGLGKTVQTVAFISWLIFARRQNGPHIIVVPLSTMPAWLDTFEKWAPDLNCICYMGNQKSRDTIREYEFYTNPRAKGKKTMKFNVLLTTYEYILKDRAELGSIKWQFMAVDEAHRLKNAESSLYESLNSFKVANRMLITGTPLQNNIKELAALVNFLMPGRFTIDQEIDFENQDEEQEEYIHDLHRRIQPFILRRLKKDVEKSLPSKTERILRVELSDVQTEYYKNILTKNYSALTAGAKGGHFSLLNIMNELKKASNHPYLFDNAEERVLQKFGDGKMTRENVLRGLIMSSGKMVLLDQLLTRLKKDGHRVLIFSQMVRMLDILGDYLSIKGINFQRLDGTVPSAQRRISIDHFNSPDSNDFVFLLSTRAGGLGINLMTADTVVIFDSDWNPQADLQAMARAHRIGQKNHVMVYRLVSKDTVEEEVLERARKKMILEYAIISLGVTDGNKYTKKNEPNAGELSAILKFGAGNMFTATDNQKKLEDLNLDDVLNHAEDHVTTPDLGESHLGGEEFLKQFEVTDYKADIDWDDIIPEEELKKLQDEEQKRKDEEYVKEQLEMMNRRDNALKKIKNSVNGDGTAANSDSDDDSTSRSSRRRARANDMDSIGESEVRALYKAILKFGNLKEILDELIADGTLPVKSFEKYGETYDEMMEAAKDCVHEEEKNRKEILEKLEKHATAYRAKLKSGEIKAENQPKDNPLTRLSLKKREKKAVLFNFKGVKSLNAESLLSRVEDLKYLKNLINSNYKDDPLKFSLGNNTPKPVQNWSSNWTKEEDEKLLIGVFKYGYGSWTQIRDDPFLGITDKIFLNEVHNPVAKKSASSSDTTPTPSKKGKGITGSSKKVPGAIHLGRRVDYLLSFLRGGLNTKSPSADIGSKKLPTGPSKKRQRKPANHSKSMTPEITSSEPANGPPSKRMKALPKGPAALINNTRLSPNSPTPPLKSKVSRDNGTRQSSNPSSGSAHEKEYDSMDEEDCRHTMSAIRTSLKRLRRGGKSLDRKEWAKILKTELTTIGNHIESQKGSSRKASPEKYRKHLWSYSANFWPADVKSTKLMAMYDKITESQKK
# Sialic acid-binding Ig-like lectin 9 (Homo sapiens), sequence (Q9Y336 whole entry): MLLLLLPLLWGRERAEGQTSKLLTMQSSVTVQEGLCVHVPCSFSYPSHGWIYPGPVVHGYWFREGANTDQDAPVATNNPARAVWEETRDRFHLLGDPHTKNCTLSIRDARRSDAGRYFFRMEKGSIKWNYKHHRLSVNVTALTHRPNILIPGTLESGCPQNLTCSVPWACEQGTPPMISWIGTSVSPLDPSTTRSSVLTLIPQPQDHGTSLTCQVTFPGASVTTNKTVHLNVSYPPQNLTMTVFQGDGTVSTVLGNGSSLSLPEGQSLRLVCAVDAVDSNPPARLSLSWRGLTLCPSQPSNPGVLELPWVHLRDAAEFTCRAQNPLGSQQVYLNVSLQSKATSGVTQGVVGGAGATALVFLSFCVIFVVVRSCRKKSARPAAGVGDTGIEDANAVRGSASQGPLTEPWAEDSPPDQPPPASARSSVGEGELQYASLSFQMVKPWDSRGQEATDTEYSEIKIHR
# Protein translocase subunit SecA (Escherichia coli (strain K12)), sequence (P10408 whole entry): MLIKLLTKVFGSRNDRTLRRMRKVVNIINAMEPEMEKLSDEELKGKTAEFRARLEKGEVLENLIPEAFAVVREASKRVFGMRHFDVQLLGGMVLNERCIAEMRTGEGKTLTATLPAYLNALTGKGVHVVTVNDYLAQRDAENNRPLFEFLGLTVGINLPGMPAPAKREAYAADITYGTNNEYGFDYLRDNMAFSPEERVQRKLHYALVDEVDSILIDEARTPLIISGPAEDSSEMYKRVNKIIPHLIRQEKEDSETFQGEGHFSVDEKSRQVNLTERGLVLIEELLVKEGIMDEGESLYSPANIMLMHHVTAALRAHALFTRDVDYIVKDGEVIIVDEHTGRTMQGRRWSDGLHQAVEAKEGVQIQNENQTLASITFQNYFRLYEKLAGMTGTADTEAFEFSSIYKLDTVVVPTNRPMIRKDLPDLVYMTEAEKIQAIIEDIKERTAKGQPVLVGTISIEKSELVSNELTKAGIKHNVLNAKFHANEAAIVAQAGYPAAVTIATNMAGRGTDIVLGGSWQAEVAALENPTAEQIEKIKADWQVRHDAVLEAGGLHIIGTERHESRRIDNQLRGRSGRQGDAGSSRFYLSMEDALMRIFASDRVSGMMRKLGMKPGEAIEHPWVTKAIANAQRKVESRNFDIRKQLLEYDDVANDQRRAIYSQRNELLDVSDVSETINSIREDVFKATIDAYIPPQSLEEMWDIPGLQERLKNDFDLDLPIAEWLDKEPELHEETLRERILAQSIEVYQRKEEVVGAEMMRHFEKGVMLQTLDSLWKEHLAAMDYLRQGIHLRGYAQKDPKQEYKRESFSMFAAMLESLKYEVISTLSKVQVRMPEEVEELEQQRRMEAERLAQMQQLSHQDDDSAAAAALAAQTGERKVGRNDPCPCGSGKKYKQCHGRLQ
SMILES,Percent Effect [1] [%],Percent Effect [2] [%],Percent Effect [3] [%],Percent Effect [4] [%],Percent Effect (Trypanosoma cruzi) [%],Percent Effect [5] [%],Percent Effect [6] [%],Percent Effect (Homo sapiens) [%],Percent Effect [7] [%],Percent Effect [8] [%],Percent Effect [9] [%]
CN(CCO)Cc1nnc(C2CCN(C(=O)C(C)(C)C)CC2)n1C,-2.6,5.33,1.76,-1.99,-7.69,6.25,16.6,2.97,0.546,3.7,-6
CCc1csc(CCNC(=O)C2CC(=O)N(C(C)C)C2)n1 (stereo not given),-2.98,15.6,-6.03,4.97,0.0983,-11,8.65,8.23,6.45,13.6,-1.5
Cc1cc(CN2CCN(C(=O)Nc3cccnc3)CC2)on1,-2.38,15.8,-3.05,8.98,-2.63,4.6,4.51,-11.1,6.37,17.1,-2.69
O=C(Cc1ccsc1)N1C[C@@H]2CN(Cc3ccoc3)CCO[C@@H]2C1,-1.51,0,4.82,8.18,1.86,0.955,14.6,-8.8,0,7.69,11.3
CCOc1cc(C)nc(N2CCN(C(=O)CC)CC2)n1,-4.4,5.41,144,10.3,0.836,0.924,-14.4,17.8,6.93,6.1,7.75
CCOC(=O)N1CCN(Cc2ccc(OCc3nccn3C)cc2)CC1,-5.3,23.4,3.48,-0.124,0.562,1.42,13.7,11.1,9.71,14.6,-7.78
CN(C)C1CCN(C(=O)c2ccc(Cn3ccccc3=O)o2)CC1,-2.62,8.11,3.53,12.9,2.88,0.924,0,5.91,6.93,23.2,-4.27
O=C(C1=CCCC1)N1CCO[C@H]2[C@@H](OCC3CC3)CC[C@@H]21,-3.62,18.7,-4.28,-6.26,2.51,-51.1,18.3,-0.0365,5.21,22.5,-7.27
COc1ccc(OCC(=O)NS(=O)(=O)c2cc(F)ccc2F)cc1,-8,0,5.69,-4.95,-3.28,-3.33,5.34,22.6,-3.7,-4.88,-2.11
Cc1cc(CC(=O)N(CC2CN(C)CCO2)c2nccs2)no1 (stereo not given),1.69,0,-0.764,6.8,6.41,2.03,1.08,-15.8,0,6.1,-3.54
